Most compounds without a hit are left out; they make up all but 3.6% or so of the library.
Mdm2-MdmX inh – inhibitors of human Mdm2-MdmX association, primary screen, cell-based, luminescence, split luciferase, SaOS-2, uHTS | 330,000 tested, 3% active | Protein Mdm4 (Homo sapiens) + E3 ubiquitin-protein ligase Mdm2 (Homo sapiens), … | AID 485346, 2010 | inhibition, % at 8 µM | SaOS-2 split-luciferase Mdm2/MdmX complementation;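 active = inhibition of at least 50% at 8 µM in the primary screen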
Target sequence (O15151 whole entry, looked up): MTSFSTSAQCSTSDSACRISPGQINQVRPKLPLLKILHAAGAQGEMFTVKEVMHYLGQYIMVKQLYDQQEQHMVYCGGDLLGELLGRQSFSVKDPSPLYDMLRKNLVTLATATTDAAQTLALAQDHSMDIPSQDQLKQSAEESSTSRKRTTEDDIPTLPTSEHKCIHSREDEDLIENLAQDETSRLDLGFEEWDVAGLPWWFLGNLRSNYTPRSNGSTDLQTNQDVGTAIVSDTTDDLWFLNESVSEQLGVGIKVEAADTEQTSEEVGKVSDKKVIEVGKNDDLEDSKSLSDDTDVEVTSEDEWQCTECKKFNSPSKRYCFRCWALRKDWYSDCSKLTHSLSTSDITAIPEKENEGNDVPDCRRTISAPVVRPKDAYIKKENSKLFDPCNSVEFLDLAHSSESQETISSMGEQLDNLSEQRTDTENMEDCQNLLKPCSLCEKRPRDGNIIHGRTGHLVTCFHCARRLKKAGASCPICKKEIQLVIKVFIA
Target sequence (Q00987 whole entry, looked up): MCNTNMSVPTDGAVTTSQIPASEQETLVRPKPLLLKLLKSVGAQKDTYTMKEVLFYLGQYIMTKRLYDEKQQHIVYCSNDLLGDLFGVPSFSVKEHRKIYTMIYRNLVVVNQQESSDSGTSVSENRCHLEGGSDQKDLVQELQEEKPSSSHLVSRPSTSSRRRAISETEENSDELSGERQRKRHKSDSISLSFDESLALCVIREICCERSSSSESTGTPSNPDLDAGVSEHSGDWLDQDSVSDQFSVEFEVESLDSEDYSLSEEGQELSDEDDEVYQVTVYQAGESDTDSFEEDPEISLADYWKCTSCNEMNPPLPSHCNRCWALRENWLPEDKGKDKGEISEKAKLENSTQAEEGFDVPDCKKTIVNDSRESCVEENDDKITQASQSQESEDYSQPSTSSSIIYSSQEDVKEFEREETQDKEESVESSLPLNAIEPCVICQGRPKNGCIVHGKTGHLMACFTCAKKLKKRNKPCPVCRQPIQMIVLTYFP
KKLEB cytotox – cytotoxicity in KKLEB CF airway cells, primary screen, cytotoxicity control for CF NF-kB inhibitor project, cell-based, uHTS, fluorescence assay plates; 360,000 tested, 0.36% active; KKLEB CF airway cells viability, ATPlite luminescence, overnight; stronger effect = lower value; cells stimulated with P. aeruginosa culture filtrate; activity change (cytotoxicity), % at 5 µM; AID 602141, 2011;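 active = corrected activity change at or below -50% at 5 µM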
CF NFkB block – inhibitors of PAF-induced NF-kB signaling, primary screen, cell-based, GFP fluorescence, uHTS | KKLEB NF-kB-GFP reporter, GFP fluorescence overnight | AID 588850, 2011 | 360,000 tested, 0.86% active | inhibition, % at 5 µM;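 active = at least 50% inhibition at 5 µM, scaled per plate between neutral and stimulator controls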;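 also: PAF is a Pseudomonas aeruginosa culture filtrate used as stimulus; plate controls were PAF-stimulated DMSO wells for no effect and unstimulated DMSO wells for full effect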
HSP90 refold inh – HSP90 inhibitors, primary screen, cell lysate, luminescence. inhibition, % at 5.6 µM. Heat shock protein HSP 90 (rabbit reticulocyte lysate; luciferase refolding). 290,000 tested, 0.91% active. Rabbit reticulocyte lysate, luciferase refolding luminescence, 3 h;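 active = inhibition above the screen-wide mean plus 3 SD, computed separately per campaign, cut at about 16% in these data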;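 also: 0% = DMSO wells and 100% = 60 µM geldanamycin wells; inhibitors lower the luminescence because luciferase stays unfolded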
Peg3 prom inh – Peg3 promoter-driven luciferase inhibitors, primary screen, cell-based, HeLa, luciferase luminescence. HeLa PEG-Prom luciferase reporter, overnight. inhibition, % at 20 µM. 360,000 tested, 1.7% active;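 active = inhibition of at least 50% at 20 µM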
LGR2 antag – inhibitors of bursicon-induced LGR2 CRE-luciferase signal, primary screen, cell-based, HEK293, CRE-luciferase reporter, bursicon stimulation; 380,000 tested, 0.35% active; AID 720647, 2013; inhibition, % at 9.99 µM; Drosophila bursicon receptor LGR2 (rickets); bursicon-stimulated, 4 h;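 active = drop in luminescence signal, shown as inhibition above about 50% in the replicate tests, limit read from the data, passing the limit was not always enough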;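 also: agonist challenge used bursicon conditioned medium at about half maximal strength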
Mdm2-MdmX conf – Mdm2-MdmX complex disruptors, retested hits, confirmation, luminescence, single concentration; shares compounds with Mdm2-MdmX inh; inhibition, % at 8 µM; 10,000 tested, 55% active; AID 489028, 2010; Mdm2-MdmX binding, luminescent assay; in the data active = inhibition above about 40%
FLuc counter – full-length luciferase signal inhibition, confirmation, counter-screen for Mdm2/MdmX interaction inhibitor project, cell-based, single concentration, SaOS-2; shares compounds with Mdm2-MdmX inh; 6,200 tested, 77% active; SaOS-2 full-length luciferase counterscreen, luminescence; inhibition, % at 8 µM;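 active = mean inhibition at 8 µM reaching about 37%, which flags the compound as non-specific, limit read from the data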;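 also: p53-null SaOS-2 cells with luciferase driven by a doxycycline-inducible promoter; compound on cells about two nights before reading with doxycycline added after day one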
* marks the source's active call; other numbers are inactive results; . = no result shown.

SMILES	Mdm2-MdmX inh	KKLEB cytotox	CF NFkB block	HSP90 refold inh	Peg3 prom inh	LGR2 antag	Mdm2-MdmX conf	FLuc counter
FC(F)(F)c1cnc(NNC(=S)Nc2ccccc2Cl)c(Cl)c1	86*	-13	40	5	40	36	22	.
COc1ccccc1NS(=O)(=O)c1cc(-c2cnc(C3CC3)o2)ccc1C	53*	-11	11	1	52*	3	46*	56*
C[C@@H]1CN([C@H](C)CO)C(=O)Cc2cc(NC(=O)Nc3cccc4ccccc34)ccc2O[C@@H]1CN(C)C(=O)Nc1ccc2c(c1)OCO2	.	.	.	.	.	6	.	.
CN(C)C(=O)[C@H]1[C@H](CO)[C@H]2Cn3c(ccc(-c4cccc(F)c4)c3=O)[C@@H]1N2CCc1ccccc1	.	.	.	.	.	-1	.	.
C[C@@H]1CCCCO[C@H](CN(C)Cc2ccc(C(=O)O)cc2)[C@H](C)CN([C@@H](C)CO)C(=O)c2cc(NS(=O)(=O)c3cn(C)cn3)ccc2O1	.	.	.	.	.	2	.	.
CC(=O)c1cccc(NC(=O)c2cnn3ccccc23)c1	-20	-1	10	1	-265	-19	.	.
CO[C@@H]1CN(C)C(=O)c2cc(NC(=O)c3cc(C)on3)ccc2OC[C@@H](C)N(C(=O)C2CC2)C[C@H]1C	.	.	.	.	.	-1	.	.
C#CCOCCOCCOCCNc1nc(N2CCN(C(=O)CCCCCCCCCCNC(=O)[C@H](CCCCN)n3cc(C)nn3)CC2)nc(N2CCN(C(=O)CCCCCCCCCCNC(=O)[C@H](CCCN=C(N)N)n3cc(C[C@@H](C)CC)nn3)CC2)n1	1	.	.	.	.	.	.	.
COC(=O)C[C@@H]1CC[C@H]2[C@@H](COC[C@@H](O)CN2CCC(F)(F)F)O1	.	.	.	.	.	0	.	.
Cc1noc(C)c1S(=O)(=O)Nc1ccc2c(c1)C(=O)N([C@@H](C)CO)C[C@@H](C)[C@H](CN(C)C(=O)Nc1ccc(F)cc1)O2	.	.	.	.	.	-21	.	.
COc1cc(C(CCN2CCCCC2)c2c(OC)cc(OC)c3c(-c4ccccc4)cc(=O)oc23)cc(OC)c1OC (stereo not drawn)	65*	-3	16	.	78*	.	24	.
O=C(NN1CCCCC1)c1cccc(COc2ccc(Cl)cc2)c1	-94	0	-8	0	-235	-166	.	.
Cn1cc(/C=C(\C#N)C(=O)Nc2cccc([N+](=O)[O-])c2)c2ccccc21	66*	-8	-8	4	24	-3	20	.
Brc1ccc(-c2nnc3ccc(N4CCN(c5ccccc5)CC4)nn23)cc1	100*	-5	-19	-2	10	.	45*	77*
O=C(Nc1ccc(Cl)cn1)c1ccc(-c2cc(Cl)ccc2Cl)o1	74*	-5	-10	-3	-10	-18	4	.
O[C@@H]1[C@@H](O)C=C2CCN3Cc4cc5c(cc4[C@H]1C23)OCO5 (stereo partly drawn)	84*	32	57*	.	63*	88*	76*	101*
Cc1ccc(S(=O)(=O)N2CCCCC2CCNC(=O)C(=O)Nc2ccccc2F)cc1 (stereo not drawn)	52*	-3	6	.	6	-5	75*	54*
Cc1ccc(C)c2[nH]c(=O)c(CN(CCCN(C)C)C(=O)NCc3ccccc3)cc12	21	4	-3	.	28	.	.	.
Cc1ccc2c(c1)N(C)/C(=C/c1cccc[n+]1C)S2	79*	-9	-73	-2	38	5	74*	64*
COc1ccc(-c2cn3c(C)c(C(=O)N4CCN(c5ccccc5)CC4)sc3n2)cc1	.	-3	-1	.	-12	-13	.	.
COc1ccc(C2C(Oc3ccccc3)C(=O)N2c2cc(C)ccc2C)cc1OC (stereo not drawn)	-30	2	0	3	17	22	.	.
FC(F)(F)c1nnc(-c2ccccc2)nc1Sc1ccc(Cl)cc1	86*	5	-14	4	74*	.	34	16
COc1ccc(CCNC(=O)c2ccc3c(c2)N(Cc2ccccc2)CCS3)cc1OC	60*	-3	16	2	55*	10	16	.
COCCn1c(SCC(=O)Nc2cc(C)on2)nc2cc(Cl)ccc2c1=O	64*	4	1	.	24	5	6	.
Cc1ccc(COc2ccccc2-c2cc(C(=O)N/N=C/c3cccnc3)[nH]n2)cc1	55*	-5	-14	6	44	6	59*	72*
SMILES	Mdm2-MdmX inh	KKLEB cytotox	CF NFkB block	HSP90 refold inh	Peg3 prom inh	LGR2 antag	Mdm2-MdmX conf	FLuc counter
COc1ccc(NC(=S)NC(NC(=O)c2cccc(Cl)c2)C(Cl)(Cl)Cl)c([N+](=O)[O-])c1 (stereo not drawn)	87*	6	24	-1	34	.	72*	57*
Cc1ccc(S(=O)c2snnc2C)cc1 (stereo not drawn)	-7	-13	8	4	8	-10	.	.
O=C1[C@@H]2Cc3c([nH]c4ccccc34)C(c3ccccc3)N2C(=O)CN1C1CCN(Cc2ccccc2)CC1 (stereo partly drawn)	63*	-14	8	1	42	11	38	92*
CC[C@]12c3[nH]c4cc(CCC(=O)N(C)C)ccc4c3CCN1C(=O)[C@@H](CC(=O)NCCN1CCOCC1)C[C@@H]2C(=O)N1CCN(C(=O)c2ccco2)CC1	-4	10	-16	.	-4	-32	.	.
CCCOc1c(OC)cccc1C1CC(=O)Nc2cc3c(cc21)OCO3 (stereo not drawn)	55*	-20	16	0	34	.	51*	68*
COc1ccccc1-n1cnc2c(c1=O)c1nc3ccccc3nc1n2-c1ccc(C)cc1	55*	4	-14	2	3	7	73*	65*
CC1=Nc2cc(C(=O)NCCCN3CCOCC3)ccc2Sc2c(C)ccc(C)c21	66*	-10	15	-4	33	-1	11	.
c1nc(NCC2CCCO2)c2[nH]cnc2n1 (stereo not drawn)	1	-10	11	1	-4	.	.	.
C=CC[C@@H](CC(=O)N(CCO)Cc1ccccc1)C(=O)N[C@H](COC(=O)[C@@H](CC=C)CC(=O)OC(C)(C)C)Cc1c[nH]c2ccccc12	27	14	3	.	22	14	.	.
Cc1cc(C(=O)Nc2nc(-c3ccccn3)cs2)ccc1[N+](=O)[O-]	63*	7	14	2	-3	5	64*	40*
CCCCn1c(SCC(=O)Nc2cc(C)on2)nc2cc(S(N)(=O)=O)ccc21	0	3	7	.	8	1	.	.
COCC#Cc1ccc2c(c1)O[C@@H](CN(C)S(=O)(=O)c1ccc(C)cc1)[C@H](C)CN([C@@H](C)CO)S2(=O)=O	.	.	.	.	.	4	.	.
Cc1ccc(C(C(=O)NCc2ccco2)N(C(=O)CNC(=O)c2cccs2)c2ccc(C)cc2C)cc1 (stereo not drawn)	59*	-18	9	-2	20	2	4	.
CCCC(=O)Nc1ccc2c(c1)OC[C@@H](C)NC[C@H](C)[C@H](OC)CN(C)C2=O	.	.	.	.	.	0	.	.
COc1ccc(-c2csc(NC(=S)NC(=O)c3ccc(S(=O)(=O)N(C)C)cc3)n2)cc1OC	70*	-25	18	-2	-9	-3	23	.
